Test results as given in PubChem BioAssay (NCI).
This is part of a sample that, as a whole, favours compounds with a hit. Of some 79,000 tested, about 15% had one in any assay. The source made the active and inactive calls. Cut-off read from the data, not from the text of the source: active = growth inhibition above about 70%; inactive = the rest.

Tests used:
[1] = NCI Yeast Anticancer Drug Screen. Data for the rad52 strain (AID 147);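 note: 0% = growth of vehicle-treated control cultures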; settings: S. cerevisiae rad52 mutant growth inhibition, active compounds read high
In short: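 Genetically altered yeast (DNA damage repair defect) treated with compound; inhibition calculated relative to vehicle.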

[2] = NCI Yeast Anticancer Drug Screen. Data for the rad50EPP+ strain (AID 151);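 note: 0% = growth of vehicle-treated control cultures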; settings: S. cerevisiae rad50 mutant strain, active compounds read high
In short: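 Strain rad50EPP+; compound exposure; % growth inhibition vs vehicle.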

[3] = NCI Yeast Anticancer Drug Screen. Data for the mgt1 strain (AID 153); settings: S. cerevisiae mgt1 mutant growth inhibition, active compounds read high
In short: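 Read-out: yeast growth inhibition vs vehicle control. Strain mgt1, drawn from a panel altered in DNA damage repair or cell cycle control.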

[4] = NCI Yeast Anticancer Drug Screen. Data for the rad50 strain (AID 155);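 note: 0% = growth of vehicle-only cultures of the same strain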; settings: S. cerevisiae rad50 strain growth inhibition, active compounds read high
In short: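 Inhibition values express reduced yeast growth in compound-treated cultures relative to vehicle-treated controls.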

[5] = NCI Yeast Anticancer Drug Screen. Data for the mec2-1 strain (AID 157); settings: S. cerevisiae mec2-1 strain, active compounds read high
In short: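 Cells of the genetically defined mec2-1 yeast strain are incubated with test compound. Inhibition of growth is calculated against vehicle-treated controls.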

[6] = NCI Yeast Anticancer Drug Screen. Data for the sgs1 mgt1 strain (AID 161);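 note: 0% = growth of cultures given vehicle only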; settings: S. cerevisiae sgs1 mgt1 strain, active compounds read high
In short: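 Genetically altered yeast, compound exposure, growth inhibition relative to vehicle.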

[7] = NCI Yeast Anticancer Drug Screen. Data for the CLN2oe strain (AID 163);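 note: 0% = growth of vehicle-only control cultures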; settings: S. cerevisiae CLN2oe strain, active compounds read high
In short: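 Strain altered in cell-cycle control, incubated with compound; growth compared to solvent-treated controls.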

[8] = NCI Yeast Anticancer Drug Screen. Data for the cln2 rad14 strain (AID 165);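 note: 0% = growth equal to vehicle treated cultures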; settings: S. cerevisiae cln2 rad14 strain, active compounds read high
In short: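 The screen exposed genetically defined yeast (cln2 rad14) to test compounds and scored growth inhibition relative to vehicle-treated controls.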

[9] = NCI Yeast Anticancer Drug Screen. Data for the bub3 strain (AID 167); settings: S. cerevisiae bub3 mutant strain, active compounds read high
In short: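 Steps: expose the mutant yeast strain to compound; grow alongside vehicle-treated cultures; measure growth; express inhibition against the vehicle cultures.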

[10] = NCI Yeast Anticancer Drug Screen. Data for the wt2 strain (AID 169);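 note: 0% = growth of vehicle-treated yeast cultures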; settings: S. cerevisiae wt2 strain growth inhibition, active compounds read high
In short: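 Steps: yeast strain treated with compound; growth recorded; inhibition calculated relative to cultures given vehicle alone.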

[11] = NCI Yeast Anticancer Drug Screen. Data for the mlh1 strain (AID 171);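 note: 0% = growth of vehicle-treated control cultures of the same strain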; settings: S. cerevisiae mlh1 strain growth inhibition, active compounds read high
In short: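 Yeast screen: mutant strain plus compound, growth scored against vehicle control wells.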

[12] = NCI Yeast Anticancer Drug Screen. Data for the sgs1 strain (AID 173);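 note: 0% = growth of vehicle-only control cultures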; settings: S. cerevisiae sgs1 mutant, active compounds read high
In short: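 Inhibition of yeast growth served as the measure. The mutant strain was treated with each compound, and growth was normalised to cultures receiving vehicle alone.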

[13] = NCI Yeast Anticancer Drug Screen. Data for the mlh1 rad18 strain (AID 175); settings: S. cerevisiae mlh1 rad18 strain growth inhibition, active compounds read high
In short: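 Compound-treated yeast growth, normalised to vehicle controls. Strain bears defined DNA repair mutations.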

[14] = NCI Yeast Anticancer Drug Screen. Data for the rad18 strain (AID 177); settings: S. cerevisiae rad18 mutant growth inhibition, active compounds read high
In short: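 Inhibition values reflect reduced yeast growth compared with vehicle-treated controls, using a strain engineered with a DNA damage repair defect.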

[15] = NCI Yeast Anticancer Drug Screen. Data for the rad14 strain (AID 159);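 note: 0% = growth of vehicle-treated control cultures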; settings: S. cerevisiae rad14 strain growth inhibition, active compounds read high
In short: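 A mutant yeast strain defective in DNA damage repair is treated with compound; inhibition of its growth is scored against untreated, vehicle-exposed cultures.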

[16] = NCI Yeast Anticancer Drug Screen. Data for the wt1 strain (AID 149);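 note: 0% = growth of vehicle-treated wt1 cultures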; settings: S. cerevisiae wt1 strain (SPY 50644) growth inhibition, active compounds read high
In short: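 Compounds are added to wt1 yeast cultures. Growth is then measured. Inhibition is expressed relative to vehicle-treated controls.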

[17] = at 5.0 µM (retest, dose inferred, filed as 0.5)
[18] = at 50.0 µM (retest, dose inferred, filed as 5.0)

Measured: growth inhibition

Cc1ccc2ccc(O)cc2c1
inactive: [1]; at 1.2 µM -31% | [1]; at 3.7 µM -35% | [1]; at 11.0 µM -30% | [1]; at 33.0 µM -31% | [2]; at 1.2 µM -25% | [2]; at 3.7 µM -49% | [2]; at 11.0 µM -25% | [2]; at 33.0 µM -12% | [2]; at 100.0 µM 46% | [3]; at 1.2 µM -25% | [3]; at 3.7 µM -19% | [3]; at 11.0 µM -22% | [3]; at 33.0 µM -21% | [3]; at 100.0 µM 50% | [4]; at 1.2 µM -23% | [4]; at 3.7 µM -28% | [4]; [17] -9% | [4]; at 11.0 µM -38% | [4]; at 33.0 µM -11% | [4]; [18] 33% | [4]; at 50.0 µM 58.2% | [5]; at 1.2 µM -37% | [5]; at 3.7 µM -33% | [5]; [17] -10% | [5]; at 11.0 µM -32% | [5]; at 33.0 µM -42% | [5]; at 50.0 µM 1.85% | [5]; at 100.0 µM 50% | [6]; [17] 5% | [6]; [18] 43% | [7]; at 1.2 µM -10% | [7]; at 3.7 µM -13% | [7]; at 11.0 µM -9% | [7]; at 33.0 µM -17% | [8]; [17] 4% | [8]; [18] 53% | [9]; at 1.2 µM 4% | [9]; at 3.7 µM 10% | [9]; [17] 4% | [9]; at 11.0 µM 14% | [9]; at 33.0 µM 14% | [9]; [18] 23% | [10]; at 1.2 µM -18% | [10]; at 3.7 µM -19% | [10]; at 11.0 µM -21% | [10]; at 33.0 µM -20% | [10]; at 100.0 µM 56% | [11]; at 1.2 µM -9% | [11]; at 3.7 µM -19% | [11]; at 11.0 µM -27% | [11]; at 33.0 µM -24% | [11]; at 100.0 µM 68% | [12]; at 1.2 µM -24% | [12]; at 3.7 µM -14% | [12]; at 11.0 µM -38% | [12]; at 33.0 µM -19% | [12]; at 100.0 µM 32% | [13]; [17] -33% | [13]; [18] 63% | [13]; at 50.0 µM 48.5% | [14]; at 1.2 µM -21% | [14]; at 3.7 µM -32% | [14]; at 11.0 µM -22% | [14]; at 33.0 µM -23% | [14]; at 100.0 µM 69%
active: [1]; at 100.0 µM 80% | [4]; at 100.0 µM 92% | [5]; [18] 95% | [6]; at 50.0 µM 80.1% | [7]; at 100.0 µM 83% | [8]; at 50.0 µM 82% | [9]; at 50.0 µM 86.7% | [9]; at 100.0 µM 88%

CCc1ncnc2cc(OCC3CO3)c(OC)cc12 (stereo unspecified)
inactive: [1]; at 1.2 µM 7% | [1]; at 3.7 µM 46% | [1]; at 11.0 µM 66% | [2]; at 1.2 µM 8% | [2]; at 3.7 µM 31% | [2]; at 11.0 µM 31% | [2]; at 33.0 µM 47% | [3]; at 1.2 µM -14% | [3]; at 3.7 µM -8% | [3]; at 11.0 µM -3% | [3]; at 33.0 µM 22% | [3]; at 100.0 µM 48% | [4]; at 1.2 µM 23% | [4]; at 3.7 µM 44% | [5]; at 1.2 µM 2% | [5]; at 3.7 µM 6% | [5]; [17] 26% | [5]; at 11.0 µM 22% | [15]; at 1.2 µM 0% | [15]; at 3.7 µM 1% | [15]; at 11.0 µM 46% | [8]; [17] 17% | [9]; at 1.2 µM 17% | [9]; at 3.7 µM -7% | [9]; [17] 10% | [9]; at 11.0 µM 2% | [9]; at 33.0 µM 12% | [9]; [18] 47% | [9]; at 50.0 µM 17.9% | [9]; at 100.0 µM 43% | [10]; at 1.2 µM -26% | [10]; at 3.7 µM -15% | [10]; at 11.0 µM -14% | [10]; at 33.0 µM 13% | [11]; at 1.2 µM -4% | [11]; at 3.7 µM -6% | [11]; at 11.0 µM 9% | [11]; at 33.0 µM 14% | [11]; at 100.0 µM 61% | [12]; at 1.2 µM 31% | [12]; at 3.7 µM 53%
active: [1]; at 33.0 µM 82% | [1]; at 100.0 µM 87% | [2]; at 100.0 µM 74% | [4]; [17] 72% | [4]; at 11.0 µM 72% | [4]; at 33.0 µM 85% | [4]; [18] 92% | [4]; at 50.0 µM 84.3% | [4]; at 100.0 µM 91% | [5]; at 33.0 µM 75% | [5]; [18] 92% | [5]; at 50.0 µM 89.4% | [5]; at 100.0 µM 91% | [15]; at 33.0 µM 85% | [15]; at 100.0 µM 94% | [6]; [17] 79% | [6]; [18] 93% | [6]; at 50.0 µM 82.7% | [8]; [18] 79% | [8]; at 50.0 µM 79.1% | [10]; at 100.0 µM 72% | [12]; at 11.0 µM 70% | [12]; at 33.0 µM 82% | [12]; at 100.0 µM 91% | [13]; [17] 90% | [13]; [18] 95% | [13]; at 50.0 µM 81.2% | [14]; at 1.2 µM 73% | [14]; at 3.7 µM 84% | [14]; at 11.0 µM 92% | [14]; at 33.0 µM 91% | [14]; at 100.0 µM 93%

CC(C)c1cc(C(C)C)c(O)c(C([O-])[O-])c1.CC(C)c1cc(C(C)C)c(O)c(C([O-])[O-])c1.CC(C)c1cc(C(C)C)c(O)c(C([OH2+])[OH2+])c1.CC(C)c1cc(C(C)C)c(O)c(C([OH2+])[OH2+])c1.[Cu+2].[Cu+2].[OH3+].[OH3+]
active: [3]; at 100.0 µM 91% | [4]; at 100.0 µM 94%
inactive: [16]; at 1.2 µM -2% | [16]; at 3.7 µM 4% | [16]; at 11.0 µM 20% | [16]; at 33.0 µM 35% | [16]; at 100.0 µM 67% | [2]; at 1.2 µM 1% | [2]; at 3.7 µM 0% | [2]; at 11.0 µM 4% | [2]; at 33.0 µM 11% | [2]; at 100.0 µM 21% | [3]; at 1.2 µM -2% | [3]; at 3.7 µM 6% | [3]; at 11.0 µM 18% | [3]; at 33.0 µM 56% | [4]; at 1.2 µM 5% | [4]; at 3.7 µM 8% | [4]; [17] 5% | [4]; at 11.0 µM 21% | [4]; at 33.0 µM 65% | [4]; [18] 31% | [4]; at 50.0 µM 39.8% | [5]; at 1.2 µM 7% | [5]; at 3.7 µM 18% | [5]; [17] 1% | [5]; at 11.0 µM 36% | [5]; at 33.0 µM 52% | [5]; [18] 27% | [5]; at 50.0 µM 38.1%
